This is a sample that favours compounds with a hit; in the whole collection about 6.3% have one here.
Autofluor 339 – intrinsic fluorescence of library compounds, ex339/em460 – biochemical, MLSMR library, data from DPM-DC assay, artefact control, profiling panel; fluorescence fold increase at 10 µM; 5.5% of 65,000 active; compound autofluorescence, ex339/em460 nm, NADH buffer; active compounds read high; 1 = no-compound wells, NADH background; AID 709, 2007;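 active = at 10 µM, mean starting fluorescence two-fold or more over control wells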;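 note: signal is the first read of a kinetic run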
Spn MK inh – S. pneumoniae MK inhibitors, primary screen, biochemical, PK/LDH-coupled NADH absorbance; purified MK, PK/LDH-coupled NADH absorbance 340 nm; 0.48% of 65,000 active; AID 555, 2006; inhibition, % at 10 µM;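 active = ranked among the strongest by inhibition in the single 10 µM screen, a fixed top-ranked set picked for dose follow-up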
NADH enzymes – inhibitors of PK/LDH coupling enzymes, profiling panel, artefact control, biochemical, MLSMR library | coupled PK/LDH NADH assays, four targets | IC50, µM (doses to about 10 µM) | AID 774, 2007 | 0.02% of 65,000 active;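 active = single-dose screening hits from any of four coupled enzyme assays that gave an IC50 when retested across doses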;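 note: the DPM-DC format reads NADH fluorescence rather than 340 nm absorbance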
A340 absorber – compound light absorbance at 340 nm, profiling panel, artefact control, biochemical, MLSMR library, data from PS, PMK, MK assays. fold change at 10 µM. AID 708, 2007. 65,000 tested, under 10 active. compound absorbance at 340 nm, fold over control;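 active = at 10 µM dose, initial 340 nm absorbance at least 2 fold that of control wells; inactive = change under 2 fold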;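 note: initial absorbance extrapolated from kinetic A340 decline of NADH oxidation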
DPM-DC inhibit – S. pneumoniae DPM-DC inhibitors, primary screen, biochemical, PK/LDH-coupled NADH fluorescence; purified DPM-DC; diphosphomevalonate decarboxylase (Streptococcus pneumoniae D39); calls only at 10 µM; 0.49% of 65,000 active; AID 556, 2006;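 active = the 320 compounds with the highest percent inhibition in the single-dose primary screen, excluding strongly autofluorescent ones, cut at about 32% in these data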;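 note: kinetic rate of NADH fluorescence loss reporting ADP formed by the decarboxylase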
PMK inhibit – S. pneumoniae PMK inhibitors, primary screen, biochemical, mevalonate pathway, pilot trial included | phosphomevalonate kinase (Streptococcus pneumoniae D39) | 0.49% of 65,000 active | purified PMK, PK/LDH-coupled NADH absorbance 340 nm | inhibition, % at 10 µM;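 active = top-ranked compounds by inhibition in the single 10 µM screen, taking a fixed number of the strongest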
Numbers stand for hits; i = inactive; nt = no result given; + = active, no number; ! = repeats disagree.

SMILES | Autofluor 339 | Spn MK inh | NADH enzymes | A340 absorber | DPM-DC inhibit | PMK inhibit
CCOc1ccc2nc(C(C)O)[nH]c2c1 (stereo not given) | i | i | i | i | i | i
CCN(CC)CCCNc1cc2n(c(=O)n1)CCc1cc(OC)c(OC)cc1-2 | 4 | i | i | i | nt | i
Cc1cc(C)c2c(n1)nn1c(N3CCN(c4ccccc4)CC3)cc(C)nc21 | 3.2 | i | i | i | + | i
O=C1CC(C2CCCO2)C(=O)N1Cc1ccccc1 (stereo not given) | i | i | i | i | i | i
CCN1CCCC1CN(Cc1cc2cc(OC)ccc2[nH]c1=O)C(=O)NCc1ccccc1 (stereo not given) | 4.31 | i | i | i | nt | i
Cc1ccc2nc(-c3ccc(SCC(=O)O)nc3)[nH]c2c1 | 3.8 | i | i | i | + | i
CCc1cc2c(CN3CCN(CC)CC3)cc(=O)oc2cc1O | 3.8 | i | i | i | nt | i
O=C(CSc1nnnn1C1CCCCC1)NCCc1ccccc1 | i | i | i | i | i | i
COc1ccc(C(=O)Nc2nccs2)cc1OC | i | i | i | i | i | i
COc1cc(-c2cc(C(F)(F)F)n3ncc(C(=O)O)c3n2)cc(OC)c1OC | i | i | i | i | i | i
O=c1[nH]c(-c2ccccn2)nc2ccccc12 | i | i | i | i | i | i
Cc1cc2nc(-c3cccnc3SCC(=O)NCc3ccco3)[nH]c2cc1C | 3.7 | i | i | i | nt | i
COc1ccccc1-c1nnc(SCCN2CCOCC2)n1-c1ccc(C)cc1 | i | i | i | i | i | i
CCN(CC)S(=O)(=O)c1cccc(-c2nnc(SCc3nnc(-c4cccs4)o3)n2N)c1 | i | i | i | i | i | i
CC1CCc2c(sc3nc(SCc4nc(-c5ccccc5)no4)n(C)c(=O)c23)C1 (stereo not given) | i | i | i | i | i | i
O=C(c1ccc(CS(=O)(=O)c2cccc(C(F)(F)F)c2)o1)N1CCN(c2ccccn2)CC1 | i | i | i | i | i | i
COc1ccc(-c2nc(C#N)c(NC(C)c3ccccc3)o2)cc1OC (stereo not given) | 3.9 | i | i | i | nt | i
CCc1c(C)c(C#N)c2nc3ccccc3n2c1Nc1c(C)n(C)n(-c2ccccc2)c1=O | i | i | i | i | + | i
COc1cc2c(cc1OC)-c1cc(OCCN3CCOCC3)nc(=O)n1CC2 | 3.9 | i | i | i | nt | i
COc1cccc2cc(-c3cn4cccc(C)c4n3)c(=O)oc12 | i | i | i | i | i | i
COc1cccc2[nH]c3c(N4CCN(Cc5ccc6c(c5)OCO6)CC4)ncnc3c12 | 3.9 | i | i | i | nt | i
O=C(NC1CCCC1)C1CC(=O)N(C2CCCCCCC2)C1 (stereo not given) | i | i | i | i | i | i
CCC(=O)Nc1c(C#N)c2nc3ccccc3nc2n1C1CCCCC1 | 2.3 | nt | i | i | nt | i
CCCn1cnc2c(c1=O)c1nc3ccccc3nc1n2CCc1ccccc1 | 3.99 | i | i | i | nt | i
Cc1cc(NC(=O)c2cnn3c(C(F)F)cc(-c4ccccc4)nc23)no1 | i | i | i | i | i | i
SMILES | Autofluor 339 | Spn MK inh | NADH enzymes | A340 absorber | DPM-DC inhibit | PMK inhibit
Cn1c(C(=O)N2CCc3ccccc3C2)cc2c(=O)n3ccccc3nc21 | 5.05 | i | i | i | nt | i
O=C(C1CCC1)N1CCN(Cc2ccccc2)CC1 | i | i | i | i | i | i
COc1cc2c(cc1OC)C(c1cc3cc(OC)c(OC)cc3[nH]c1=O)N(C(=O)C1CC1)CC2 (stereo not given) | 2.6 | i | i | i | i | i
CCOC(=O)N1CCC(NC(=O)c2cccn3c(=O)c4cc(Br)ccc4nc23)CC1 | 2.24 | i | i | i | i | i
Cc1cccc(Nc2ccccc2C(=O)O)c1C | i | i | i | i | i | i
N#Cc1nc(COc2ccc(F)cc2)oc1N1CCCC1 | i | i | i | i | i | i
CC(=O)c1cccc(S(=O)(=O)N(Cc2cc3cc4c(cc3[nH]c2=O)OCCO4)CC2CCCO2)c1 (stereo not given) | i | i | i | i | i | i
Cn1c(C(=O)NCCCN2CCCC2=O)cc2c(=O)n(C)c3ccccc3c21 | i | i | i | i | i | i
Nc1nc2sc3c(c2cc1C(=O)N1CCOCC1)CCCC3 | 2.17 | i | i | i | nt | i
